Potency and affinity values are given separately. Calls of active or inactive are those of the source. Where a call stands in place of a potency, no number is given. No rule for the calls is given here.
Columns and labels:
[1] = A549 cell cytotoxicity, dose response, cytotoxicity control, plate reader, cherry-pick, antagonist series (AID 743412)
[2] = toxicity toward HepG2 liver cells – cell-based, plate reader, cherry-pick, antagonist series, cytotoxicity control, dose response (AID 743416)
[3] = molecular target: Melanocortin receptor 4 (Homo sapiens) (UniProt P32245); assay: blockade of melanocortin 4 receptor signaling – cell-based, plate reader, cherry pick, counter-screen for LGR2 antagonist project, dose response (AID 743444)

Compound	outcome [1]	outcome [2]	outcome [3]
COCCn1c(C)c(C)c2c(NCCc3ccccc3)ncnc21	inactive	inactive	
CC1CN(C(=O)c2cccc(S(=O)(=O)Nc3cc(Cl)ccc3Cl)c2)CC(C)O1 (centres undefined)	inactive	inactive	inactive
O=C(CN1C(=O)c2ccccc2S1(=O)=O)c1ccccc1F	inactive	inactive	
Cc1ccc(-c2nc(-c3ccccn3)no2)cc1[N+](=O)[O-]	inactive	inactive	
CC(=O)Nc1cccc(-c2ccnc3c2CC(C(=O)NCc2cccnc2)O3)c1 (centres undefined)	inactive	inactive	inactive
CC(C)N(C(=O)Nc1ccc2nsnc2c1)C(C)C	inactive	inactive	inactive
Cc1ccc(-c2nc(-c3ccncc3)no2)c(Cl)c1	inactive	inactive	
CO[C@H]1CN(C)C(=O)c2ccc(NC(=O)c3ccc(-c4ccccc4)cc3)cc2OC[C@@H](C)NC[C@@H]1C	inactive	inactive	inactive
Cc1ccc(C(=O)Nc2ccc3c(c2)OCCO3)c(Cl)c1	inactive	inactive	
C=CCn1c(SCC(=O)Nc2ncc(Cc3ccc(C)c(Cl)c3)s2)nnc1-c1ccncc1	inactive	inactive	inactive
CO[C@@H]1CN(C)C(=O)c2ccc(NC(=O)C3CC3)cc2OC[C@@H](C)NC[C@@H]1C	inactive	inactive	inactive
COc1ccc(NC(=O)N(C)C[C@@H]2OCCCC[C@H](C)Oc3ccc(NC(=O)NC4CCCCC4)cc3C(=O)N([C@H](C)CO)C[C@@H]2C)cc1	inactive	inactive	inactive
C[C@H](CO)N1C[C@H](C)[C@H](CN(C)C(=O)Nc2ccc3c(c2)OCO3)OCCCC[C@H](C)Oc2ccc(NC(=O)NC3CCCCC3)cc2C1=O	inactive	inactive	inactive
CCc1nnc(NC(=O)CSc2nnc3ncccn23)s1	inactive	inactive	inactive
Cc1noc(C)c1S(=O)(=O)Nc1ccc2c(c1)C(=O)N([C@H](C)CO)C[C@H](C)[C@H](CN(C)C(=O)Nc1ccc(F)cc1)OCCCC[C@@H](C)O2	inactive	inactive	inactive
COc1cc(SC)ccc1C(=O)Nc1ccc(Cl)cn1	inactive	inactive	
COc1ccc(-c2nc(-c3cccs3)no2)cc1	inactive	inactive	
COc1cccc(C(=O)Nc2ccc3c(c2)OC[C@@H](C)N(CC2CC2)C[C@H](C)[C@H](OC)CN(C)C3=O)c1	inactive	inactive	inactive
COc1ccc(-n2sc3ccc(F)cc3c2=O)cc1	inactive	inactive	
CC1(c2ccccc2Cl)NC(=O)N(CC(=O)N2CCc3ccccc32)C1=O (centres undefined)	inactive	inactive	inactive
C[C@@H]1CN([C@H](C)CO)C(=O)c2cc(C#CCN(C)C)cnc2O[C@@H]1CN(C)C(=O)CN1CCOCC1	inactive	inactive	inactive
CCCCC(=O)N(C)c1c(C)nc2ccc(C(=O)N3CCCCC3)cn12	inactive	inactive	inactive
Cc1cc(C(=O)CN2C(=O)c3ccccc3S2(=O)=O)c(C)n1C(C)C	inactive	inactive	
CCCC(=O)N1CCCC(c2cc(C(=O)Nc3ccccc3)no2)C1 (centres undefined)	inactive	inactive	
COc1ccc(OCC(=O)Nc2nccs2)cc1	inactive	inactive	
Cc1cccc(-c2ccc([C@H]3[C@@H](CO)N4CCCCN(C(=O)c5ccc6c(c5)OCO6)C[C@@H]34)cc2)c1		inactive	

Compound	outcome [1]	outcome [2]	outcome [3]
O=C(Cc1ccncc1)NCC[C@H]1CC[C@H](NC(=O)C2CCCC2)[C@H](CO)O1		inactive	
CCc1cc(-c2ccc3c(c2)COc2c4ccccc4nn2-3)on1		inactive	
CC(C)CCNC(=O)C(c1ccc(O)cc1)N(Cc1cccs1)C(=O)C1COc2ccccc2O1 (centres undefined)		inactive	
CC1CCN(c2ccc(-c3cccs3)nn2)CC1		inactive	
Cc1cc(C(=O)CSc2nnc3ccccn23)c(C)n1-c1ccccc1		inactive	
Cc1csc(NC(=O)c2ccc(N3CCCC3=O)cc2)n1		inactive	
O=C1CC(c2ccc3c(c2)OCO3)Sc2nc3ccccc3n21 (centres undefined)		inactive	
O=C(Nc1ccc(NC(=O)c2ccco2)nc1)c1ccco1		inactive	
COc1ccc(S(=O)(=O)N(C)C[C@@H]2OCCCC[C@H](C)Oc3ccc(NS(=O)(=O)c4ccc(F)cc4)cc3C(=O)N([C@@H](C)CO)C[C@@H]2C)cc1		inactive	
Cc1ccc(C)c(S(=O)(=O)N(C(=O)c2ccncc2)c2ccc(OC(=O)c3ccncc3)cc2)c1		inactive	
COc1ccc(S(=O)(=O)N(C)C[C@@H]2OCCCC[C@H](C)Oc3ccc(NS(=O)(=O)c4ccc(Cl)cc4)cc3C(=O)N([C@@H](C)CO)C[C@@H]2C)cc1		inactive	
O=C(Nc1ccc(Cl)cc1)Nc1cccc(C(=O)O)c1		inactive	
Cc1ccc(S(=O)(=O)N2CCCCC2)cc1NC(=O)c1ccc2c(=O)n3c(nc2c1)CCCCC3		inactive	
O=C(Nc1ccc(Cl)cc1Cl)c1ccc2c(c1)OCCO2		inactive	
c1ccc(-c2cn3c4c(sc3n2)CCCC4)cc1		inactive	
O=C(Nc1ccc(Cl)cc1)Nc1ccccc1C(=O)O		inactive	
CCCNC(=O)COC(=O)c1ccccc1C(=O)c1ccc(Cl)c([N+](=O)[O-])c1		inactive	
CC(C)CCn1cnc2c(oc3nc4c(cc32)CCCC4)c1=O		inactive	
C[C@H](CO)N1C[C@H](C)[C@H](CN(C)S(=O)(=O)c2ccc(C(F)(F)F)cc2)OCc2ccccc2-c2c(n(C)c3ccccc23)C1=O		inactive	
O=C(COc1ccc2c(c1)CCC2)Nc1ccccn1		inactive	
C[C@H](CO)N1C[C@H](C)[C@H](CN(C)C(=O)Nc2cccc3ccccc23)OCCCC[C@H](C)Oc2ccc(NC(=O)c3ccccc3)cc2C1=O		inactive	
CN(C)S(=O)(=O)c1cccc(NC(=O)COc2ccccc2C(=O)Nc2ccccc2)c1		inactive	
Cc1cnc(NC(=O)COc2ccccc2Cl)s1		inactive	
C[C@H](CO)N1C[C@H](C)[C@H](CN(C)C(=O)Nc2ccccc2)OCCCC[C@H](C)Oc2ccc(NC(=O)Nc3ccc4c(c3)OCO4)cc2C1=O		inactive	
CN1CCN(c2ccc(NC(=O)N3CCc4ccccc43)cc2)CC1		inactive	
COCCOc1cc(NCc2ccccc2)c2ncn(C(C)C)c2c1		inactive	

Compound	outcome [1]	outcome [2]	outcome [3]
COc1ccc(-c2cn3cc(C)ccc3n2)cc1F		inactive	
CCOc1ccc(C(=O)NCCc2ccccc2)cc1		inactive	
Cc1ccc2nc(-c3ccc(NC(=O)C4CCCO4)cc3)[nH]c2c1 (centres undefined)		inactive	
Cc1cccc(-c2ccc([C@H]3[C@@H](CO)N4CCCCN(C(=O)c5cccnc5)C[C@@H]34)cc2)c1		inactive	
CCc1ccc2oc(-c3ccc(N)cc3)nc2c1		inactive	
COc1ccc(-c2cc(-c3ccccc3)no2)cc1		inactive	
CCOc1ccc(-n2cc(-c3ccccc3)c3c(N4CCOCC4)ncnc32)cc1		inactive	
N#Cc1cccc(-c2ccc(C3[C@@H]4CN(C(=O)c5ccccn5)C[C@H]3N4)cc2)c1 (some centres undefined)		inactive	
CC(=O)N1CCCCN2[C@H](CO)[C@H](c3ccc(-c4cccc(C)c4)cc3)[C@@H]2C1		inactive	
O=C(c1ccccc1)N1CCSc2sccc2C1=O		inactive	
N#C[C@@H]1[C@H](c2ccc(C#CC3CCCCC3)cc2)[C@@H](CO)N1C(=O)c1cccc(F)c1		inactive	
CCCc1nc(SCC(=O)N2CCC(Cc3ccccc3)CC2)c2c(=O)n(C)c(=O)n(C)c2n1		inactive	
Cc1ccc(-n2cc(CN(C)Cc3nccn3C)c(-c3cccc(C)c3)n2)cc1		inactive	inactive
Cc1cccc(-c2ccc([C@H]3[C@@H](CO)N4CCCCN(C(=O)c5ccncc5)C[C@@H]34)cc2)c1		inactive	
CCCCc1ccc(NC(=O)c2cnccn2)cc1		inactive	
C[C@H](CO)N1C[C@H](C)[C@H](CN(C)C(=O)Nc2ccccc2)OCCCC[C@H](C)Oc2ccc(NC(=O)CCC(F)(F)F)cc2C1=O		inactive	inactive
Cn1nnnc1SCC(=O)N1CCN(C(=O)c2ccco2)CC1		inactive	inactive
N#C[C@@H]1[C@H](c2ccc(C#Cc3ccccc3F)cc2)[C@@H](CO)N1C(=O)C1CC1		inactive	
C[C@@H]1CN([C@@H](C)CO)C(=O)c2cccc(NC(=O)Nc3ccc(C(F)(F)F)cc3)c2O[C@@H]1CN(C)C(=O)Nc1cccc2ccccc12		inactive	
C[C@H](CO)N1C[C@H](C)[C@H](CN(C)C(=O)Nc2ccc(C(F)(F)F)cc2)OCCCC[C@H](C)Oc2ccc(NC(=O)CCC(F)(F)F)cc2C1=O		inactive	inactive
N#C[C@@H]1[C@H](c2ccc(C#CC3CCCCC3)cc2)[C@@H](CO)N1S(=O)(=O)c1ccccc1		inactive	
COc1cccc(C#Cc2ccc([C@@H]3[C@@H](CO)N(C(=O)C4CCC4)[C@H]3C#N)cc2)c1			inactive
O=C(CSc1ncnc2[nH]ncc12)Nc1nc(-c2ccc(F)c(F)c2)cs1			inactive
COc1ccc(NC(=O)N(C)C[C@@H]2OCCCC[C@H](C)Oc3ccc(NC(=O)C4CCCCC4)cc3C(=O)N([C@H](C)CO)C[C@@H]2C)cc1		inactive	inactive
CC[C@H](CO)Oc1cc(NCc2ccc(Cl)c(Cl)c2)c2ncn(C(C)C)c2c1		inactive	inactive
O=c1[nH]c(CSc2ccccn2)nc2c1oc1ccccc12		inactive	

Compound	outcome [1]	outcome [2]	outcome [3]
C[C@H](CO)N1C[C@H](C)[C@H](CN(C)C(=O)CN2CCOCC2)Oc2ncc(C#CCN(C)C)cc2C1=O		inactive	inactive
C[C@H](CO)N1C[C@H](C)[C@H](CN(C)C(=O)Nc2ccc(F)cc2)OCCCC[C@H](C)Oc2ccc(NC(=O)Nc3ccc(F)cc3)cc2C1=O		inactive	inactive
CN1c2ccc(-c3ccc(F)cc3)cc2[C@H]2[C@H](CCN2C(=O)Nc2ccc(F)cc2)[C@H]1CO		inactive	
Cc1ccc(S(=O)(=O)N(C)C[C@H]2Oc3cc(Br)ccc3S(=O)(=O)N([C@H](C)CO)C[C@H]2C)cc1		inactive	inactive
Cn1nnnc1Sc1ncnc2scc(-c3ccccc3C(F)(F)F)c12		inactive	inactive
C[C@H](CO)N1C[C@H](C)[C@H](CN(C)C(=O)Nc2ccc3c(c2)OCO3)OCCCC[C@H](C)Oc2ccc(NC(=O)C3CCCCC3)cc2C1=O		inactive	inactive
C[C@H]1CCCCO[C@@H](CN(C)C(=O)Nc2ccccc2)[C@@H](C)CN([C@@H](C)CO)C(=O)c2cc(NC(=O)NC3CCCCC3)ccc2O1		inactive	inactive
CCOc1ccc(-c2ccc(SCC)nn2)cc1		inactive	
COCC(=O)N[C@@H]1CC[C@@H](CC(=O)NCc2ccccc2OC)O[C@@H]1CO		inactive	inactive
NCC[C@H]1CC[C@H](NS(=O)(=O)Cc2ccccc2)[C@@H](CO)O1		inactive	inactive
C[C@H](CO)N1C[C@H](C)[C@H](CN(C)C(=O)Nc2cccc3ccccc23)OCCCC[C@H](C)Oc2ccc(NC(=O)C3CCCCC3)cc2C1=O		inactive	inactive
O=C(O)c1cccc(COc2ccc(CO)cc2Cl)c1		inactive	
CC(=O)N1CCc2cc(S(=O)(=O)C(C)CC(=O)NCc3ccco3)ccc21 (centres undefined)		inactive	inactive
C[C@H](CO)N1C[C@H](C)[C@@H](CN(C)C(=O)Nc2ccc3c(c2)OCO3)Oc2c(cccc2N(C)C)C1=O		inactive	inactive
COCC(=O)N1CCCCN2[C@H](CO)[C@H](c3ccc(-c4cccc(C)c4)cc3)[C@@H]2C1		inactive	
COc1ccc2[nH]c3c(c2c1)CCN1C(=O)N([C@@H](C)C(=O)NCc2ccc(C)cc2)C(=O)[C@]31C		inactive	inactive
CCC(=O)N(C)C[C@H]1Oc2cc(C#CCC(C)C)ccc2S(=O)(=O)N([C@H](C)CO)C[C@@H]1C		inactive	inactive
C[C@H](CO)N1C[C@H](C)[C@H](CN(C)C(=O)Nc2ccccc2)OCCCC[C@H](C)Oc2ccc(NC(=O)Nc3ccccc3)cc2C1=O		inactive	inactive
C[C@H](CO)N1C[C@H](C)[C@H](CN(C)C(=O)Nc2ccccc2)OCCCC[C@H](C)Oc2ccc(NC(=O)C3CCCCC3)cc2C1=O		inactive	inactive
COc1ccccc1N/C=C/c1onc(C)c1[N+](=O)[O-]		inactive	
O=C(Nc1ccc(N2CCOCC2)c(S(=O)(=O)Nc2ccccc2Cl)c1)c1ccc(F)cc1		inactive	inactive
CCCNC(=O)N1[C@H](C#N)[C@H](c2ccc(C#Cc3ccc(F)cc3)cc2)[C@H]1CO		inactive	
C[C@@H]1CN([C@@H](C)CO)S(=O)(=O)c2ccc(C3=CCCC3)cc2O[C@H]1CN(C)C(=O)c1ccccc1		inactive	inactive
C[C@H]1CCCCO[C@@H](CN(C)C(=O)Nc2ccc3c(c2)OCO3)[C@@H](C)CN([C@@H](C)CO)C(=O)c2cc(NC(=O)NC3CCCCC3)ccc2O1		inactive	inactive
COc1ccc(-c2cc(-c3nnc(COC(=O)C4CC4)o3)c3ccccc3n2)cc1OC		inactive	inactive
O=c1cc(-c2c(F)c(F)c(F)c(F)c2F)oc2ccccc12		inactive	inactive
